The list is not random: actives were taken first. Their share in the collection is about 7.2%.
Marburg entry inh: blocks Marburg virus binding to or entry into cells; Marburg virus pseudotyped entry inhibition, cell reporter; Potency, µM (highest dose often 37.8 µM), usual class: inhibitors; hit rate 1.8% among 300,000; calls by dose curve; tested in HEK293 cells
RE007 growth inh: less growth of the S. pombe RE007 Vpr strain; S. pombe RE007 Vpr strain, BacTiter-Glo ATP luminescence, 24 h; Potency, µM (top dose mostly 92.2 µM), actives largely listed as inhibitors; hit rate 0.21% among 360,000; active = well fitted falling curve with a large enough effect; inconclusive = small, poorly fitted or top-dose-only effect; inactive = no such curve, though single readings can be large or run the other way; also: nearly all actives have a fitted effect of over 50% in size
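Fission yeast strain RE007, carrying one chromosomally integrated HIV-1 vpr copy, was seeded at OD 0.01 in PMG+AL medium with 23 nL pinned compound. After 24 h at 30 °C and 99% humidity, viability was read by BacTiter-Glo luminescence.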
FMDV inh: blocks foot and mouth disease virus; hit rate 1.2% among 410,000; FMDV antiviral cell-based qHTS; AID 1159524; Potency, µM (series often up to 57.9 µM), actives largely listed as inhibitors; calls by dose curve; tested in HEK293T cells; also: read-out not given here; nearly all actives have a fitted effect of over 45% in size
Sm TGR block: blocks Schistosoma mansoni thioredoxin glutathione reductase | hit rate 3% among 360,000 | Q962Y6 | Potency, µM (top dose mostly 114 µM), hits mostly inhibitors | purified TGR, DTNB reduction, TNB absorbance 405 nm; also: nearly all actives have a fitted effect of over 60% in size
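First, TGR (20 nM dispensed) and NADPH were mixed with compound. Second, a 15 min room-temperature incubation followed. Third, further NADPH and then DTNB were added to start the reaction. Finally, TNB absorbance was monitored kinetically.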
Lassa entry inh: inhibitors of Lassa virus binding or cell entry; Potency, µM (top dose mostly 37.9 µM), hits mostly inhibitors; Lassa virus pseudotype entry inhibition, cell reporter; hit rate 1.2% among 300,000; calls by dose curve; tested in HEK293 cells; also: nearly all actives have a fitted effect of over 50% in size
HCV inh: inhibitors of hepatitis C virus infection | Huh7.5.1 HCVcc-Cre infection, luciferase reporter, 44 h | Potency, µM (top dose mostly 41.8 µM), usual class: inhibitors | hit rate 3.4% among 340,000 | AID 651820
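Antiviral activity was scored by luciferase reporter output from cells infected with HCVcc-Cre (~0.5 moi) in presence of compound, 44 h infection period, cells seeded 1,000/well 4 h prior.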
A number is an active result; – = inactive; ? = inconclusive; · = not tested or not shown. Unless noted, calls follow the shape of the dose curve; as a rule, active = well fitted curve in the direction sought with a large enough effect; inconclusive = small, poorly fitted or top-dose-only effect, or another doubt; inactive = no such curve, though single readings can be large; an effect the other way counts as inactive or inconclusive.

SMILES	Marburg entry inh	RE007 growth inh	FMDV inh	Sm TGR block	Lassa entry inh	HCV inh
COc1ccc(C2(O)CCN(CC(=O)Nc3nc(-c4ccccc4)cs3)CC2)cc1	?	–	28.2µM	–	?	?
COc1cc(C2CC(=O)N(Cc3cccc(F)c3)c3ccccc3S2)cc(OC)c1OC (configuration not stated)	–	·	25µM	–	·	·
CCOc1ccc(-c2nnc(SCC(=O)N(CC)c3cccc(C)c3)o2)cc1	–	·	?	–	–	·
CCOC(=O)C1(Cc2cccc(OC)c2)CCN(Cc2cccc(OC)c2O)CC1	?	?	25µM	–	?	?
CN1CCN(Cc2c(O)ccc3c(-c4ccccc4)cc(=O)oc23)CC1	–	–	–	31.6µM	–	–
COc1cc(/C=N/N2C(=O)CSC2=S)cc(Br)c1O	–	?	–	12.6µM	15.8µM	–
CCOC(=O)/C=C/C(=O)Nc1cccc([N+](=O)[O-])c1	?	8.91µM	25.1µM	0.708µM	?	?
O=C(NNc1ccccn1)C(c1ccccc1)c1ccccc1	?	–	–	–	–	–
Cc1ccc(C)c(N(C)C(=O)c2cn(C)c(=O)c3ccccc23)c1	?	·	?	–	–	·
COC(=O)C1OC2(OC1C(=O)OC)c1ccccc1-c1ccccc12 (configuration not stated)	–	–	–	–	–	–
O=C1NC(c2cccc(Br)c2)=N/C1=C\c1ccco1	–	–	–	79µM	–	–
CS(=O)(=O)CC[C@H](C(=O)n1nnc2ccccc21)N1C(=O)c2ccccc2C1=O	–	·	·	·	·	·
COc1cc2[nH]c(=O)n(CCCCCC(=O)N3CCN(c4cccc(C(F)(F)F)c4)CC3)c(=O)c2cc1OC	?	·	22µM	–	?	·
Cc1ccc2nc(NC(=S)NC(=O)c3cccs3)sc2c1	–	–	–	–	?	–
CCOC(=O)C1=CN(CCC=C(C)C)C(=O)NC1c1ccccc1 (configuration not stated)	–	·	·	·	?	·
O=C(CCn1c(=O)oc2ccccc21)n1c(=O)oc2ccccc21	–	–	–	16µM	–	–
Cc1ccc(C)n1-c1nnc(N2CCC(C(=O)Nc3ccccc3Br)CC2)s1	–	·	?	–	–	·
COC(=O)c1cc2oc3ccccc3c2n1Cc1nc(-c2cccc(C)c2)oc1C	?	·	–	–	·	·
COc1cc2c(cc1OC)C(c1ccc(Cl)cc1)=NCC2	·	–	–	–	·	–
Cc1ccc(-c2nnn(CC(=O)N(CC(=O)NC3CCCCC3)c3ccc(F)c(Cl)c3)n2)o1	?	–	–	–	13µM	?
CCOC(=O)N1CCc2c(sc(NCc3cccc(F)c3)c2C(=O)Nc2ccc(OCC)cc2)C1	·	·	–	–	–	·
COc1ccc(-c2oc(=O)c3cc(OC)c(OC)cc3c2C#CCCO)cc1	·	–	–	·	·	3.2µM
COc1ccccc1C1CN(Cc2cccnc2)Cc2ccccc2O1 (configuration not stated)	·	·	–	·	·	·
CCOc1ccc(NC(=O)CSc2ncc3c(n2)-c2ccc(Cl)cc2N(Cc2ccccc2)S3(=O)=O)cc1	·	·	–	–	–	·
CC(C)CC(C(=O)NCCc1ccccc1)N1Cc2ccccc2C1=O (configuration not stated)	·	·	–	–	–	·
SMILES	Marburg entry inh	RE007 growth inh	FMDV inh	Sm TGR block	Lassa entry inh	HCV inh
O=C(CSc1cccc[n+]1[O-])CSc1cccc[n+]1[O-]	–	7.94µM	–	–	–	–
Cc1ccc(CSC2=Nc3ccccc3C3=NC(CC(=O)NCc4ccco4)C(=O)N23)cc1 (configuration not stated)	–	–	–	35µM	–	?
COc1ccc(-c2nc3cnc(N4CCOCC4)nc3n(CCC#N)c2=O)cc1	·	·	–	·	·	·
Cc1cccc2nc(CNC(=O)CN3Cc4ccccc4OC(c4ccccc4F)C3)cn12 (configuration not stated)	·	·	–	·	·	·
CN(C)c1ccc(C(=O)c2ccccc2)cc1	–	?	–	–	–	–
COc1ccc(NC(=S)NC(=O)/C=C/c2ccco2)c(OC)c1	?	–	–	?	–	–
Cc1ccccc1-c1nc2scc(CCNS(=O)(=O)c3ccccc3)n2n1	·	·	–	–	?	·
COc1ccc(-c2ccc3oc(-c4ccc(OC)cc4)c(-c4ccc(OC)cc4)c3c2)cc1	·	–	–	·	·	–
Cc1cc(C)c2c(N)c(C(=O)Nc3ncc(C)s3)sc2n1	0.5µM	–	5µM	–	0.2µM	?
CCOc1ccc(C(=O)Nc2nc(-c3ccc(Br)cc3)ns2)cc1	–	·	–	–	–	·
CCOC(=O)N1CCN(C(=O)c2ccc3c(c2)N(Cc2cccc(Cl)c2)C(=O)c2ccccc2S3=O)CC1 (configuration not stated)	·	–	?	–	?	17.8µM
Cn1c(/C=C/c2cccc([N+](=O)[O-])c2)c([N+](=O)[O-])c(=O)n(C)c1=O	8.91µM	–	12.6µM	–	?	?
COCCn1c(C)cc(O)c(C(c2ccccc2)N2CCN(c3ccccc3)CC2)c1=O (configuration not stated)	·	·	–	4.5µM	–	·
NCCc1ccc(OCc2ccccc2)c(OCc2ccccc2)c1	?	–	–	–	?	7.9µM
Cc1ccc2[nH]cc(/C=C/c3cc[n+](C)cc3)c2c1	5.01µM	?	–	–	?	?
COc1ccc(Cl)cc1NC(=O)Cn1c(=O)n(Cc2ccc(F)cc2)c(=O)c2cccnc21	–	·	–	–	·	·
O=C(Nc1nc(-c2ccco2)c(-c2ccco2)s1)c1c(F)cccc1Cl	·	–	–	22µM	·	14µM
O=C(/C=C/c1ccco1)NC(=S)Nc1ccccn1	–	–	–	8.9µM	–	–
Cc1cc(C)c(NC(=O)CNC(=O)c2cc(C3CC3)nc3c2cnn3C(C)C)c(C)c1	·	–	–	·	·	·
NS(=O)(=O)c1cccc(NC(=S)NC(=O)c2cccc([N+](=O)[O-])c2)c1	–	–	–	16µM	–	–
S=C(NCc1cccnc1)Nc1ccc(Oc2ccccc2)cc1	·	–	–	–	·	?
CC1CCc2sc(C(=O)NC3CCN(Cc4ccccc4)CC3)cc2C1 (configuration not stated)	·	–	?	–	·	11µM
CCOC(=O)c1c(C)n(CCO)c2ccc(O)cc12	?	–	–	–	–	–
O=C(Nc1ccc(NC(=O)c2ccc3c(c2)OCCO3)cc1)c1ccccc1	?	–	–	–	?	?
COc1ccc(-c2cn(-c3ccccc3)c(=S)[nH]2)cc1OC	·	–	–	–	·	10µM
O=C(Nc1cccc(C(=O)N2CCCCC2)c1)C1CCC1	·	–	–	·	·	–
COc1cc(OC)c(NC(=O)c2sc3nc4n(c(=O)c3c2C)CCCC4)cc1Cl	·	·	–	50.1µM	–	·
CCOc1ccc(C2/C(=C(/O)c3ccc4c(c3)CC(C)O4)C(=O)C(=O)N2CCCn2ccnc2)cc1OCC (configuration not stated)	·	–	–	89µM	·	–
Cc1ccccc1C=O	·	–	–	–	·	–
O=C(NNc1ncnc2sccc12)c1ccc(Cl)cc1	?	–	–	–	–	?
